Measured values reported in PubChem BioAssay AID1573 (National Center for Advancing Translational Sciences (NCATS), 2009).
Results filed as inconclusive are left out. Activity calls are given as the source filed them. The call rests on the fitted dose curve; in most records, active means well fitted inhibition curve with a large enough effect; inconclusive means small, poorly fitted or top-dose-only effect; inactive means no such curve, though single readings can be large or run the other way.

These compounds were tested against Thyroid hormone receptor beta (Homo sapiens) (UniProt P10828) (assay: Concentration Response Confirmation Assay for Inhibitors of the Interaction of Thyroid Hormone Receptor and Steroid Receptor Coregulator 2). Conditions: TRb LBD + Texas Red SRC2 peptide, fluorescence polarization, 5 h; series mostly up to 92.2 µM.
Excerpt: NIH Molecular Libraries Probe Production Network [MLPCN] NIH Chemical Genomics Center [NCGC] MLPCN Grant: DK058080 Assay Provider: R. Kip Guy, St. Jude Children's Research Hospital NCGC Assay Overview: Thyroid receptor (TR) regulates many homeostatic processes including basal metabolism, cardiovascular function, body weight, and lipid trafficking. TR modulators are potential therapeutics for obesity and hyperlipidemias but current thyroid analogs have undesirable side effects, particularly cardiac stimulation. To identify inhibitors that specifically prevent the interaction of TR with the steroid receptor coregulator 2 (SRC2), a fluorescence polarization assay was screened. This assay detects interaction of the ligand-binding domain of human TRb with a Texas Red labeled SRC2 peptide, corresponding to a 20 amino acid region of the nuclear receptor interaction domain (Arnold et al., 2006). Small molecule inhibitors that block the interaction of TR and SRC2 are detected by a decrease in fluorescence polarization. This assay is a confirmation assay for AID 1469. Arnold, L. A.; Estebanez-Perpina, E.; Togashi, M.; Shelat, A.; Ocasio, C. A.; McReynolds, A. C.; Nguyen, P.; Baxter, J. D.; Fletterick, R. J.; Webb, P.; Guy, R. K. A high-throughput screening method to identify small molecule inhibitors of thyroid hormone receptor coactivator binding. Sci STKE 2006, p 13.
NCGC Assay Protocol Summary: For screening, 5 uL/well 0.6 uM TRb and 20 nM SRC2 Texas Red in protein buffer (20mM Tris hydrochloride, 100mM NaCl, 10% glycerol, 1mM EDTA, 0.01% NP-40, 1mM DTT, 1uM T3 and 5% DMSO) was dispensed into black solid 1536-well plates (Grenier) using a solenoid-based dispenser. […] The plates were read by an Envision (Perkin Elmer) to detect fluorescence polarization of SRC2 Texas Red (555 nm excitation and 632 nm emission). […] Keywords: NIH Roadmap, MLPCN, MLI, MLSMR, qHTS, NCGC, qHTS, thyroid hormone receptor, steroid receptor coactivator, fluorescence polarization

Chain of Thyroid hormone receptor beta (Homo sapiens) (P10828 whole entry, looked up, the tested form may be a part): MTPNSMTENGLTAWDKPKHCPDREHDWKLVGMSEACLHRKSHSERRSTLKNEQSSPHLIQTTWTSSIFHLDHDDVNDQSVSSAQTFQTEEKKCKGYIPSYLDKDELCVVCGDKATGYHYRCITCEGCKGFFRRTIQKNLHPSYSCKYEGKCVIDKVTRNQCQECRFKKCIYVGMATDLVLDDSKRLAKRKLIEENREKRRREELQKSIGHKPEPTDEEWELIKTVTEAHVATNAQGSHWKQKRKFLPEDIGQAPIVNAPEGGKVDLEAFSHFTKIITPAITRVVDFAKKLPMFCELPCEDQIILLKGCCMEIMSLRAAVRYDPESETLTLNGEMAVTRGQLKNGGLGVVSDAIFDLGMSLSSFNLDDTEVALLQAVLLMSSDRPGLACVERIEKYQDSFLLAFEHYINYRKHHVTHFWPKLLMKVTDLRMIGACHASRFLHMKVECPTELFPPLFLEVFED

Row | Compound | Potency
1 | COP(=S)(OC)Oc1ccc([N+](=O)[O-])cc1 | 25.1 µM (active)
2 | CCn1nc(-c2cccs2)nc2c(=O)n(C)c(=O)nc1-2 | inactive
3 | CN1CC[C@@]2(C)c3cc(O)ccc3N(C)C2O1 (stereo partly drawn) | 25.1 µM (active)
